About 79,000 compounds went through this panel and 15% of them were active in at least one assay; those are over-represented in the sample as a whole. Active and inactive are the calls of the source. Cut-off read from the data, not from the text of the source: active = growth inhibition above about 70%; inactive = the rest.
Experiments:
[1] = NCI Yeast Anticancer Drug Screen. Data for the mec2-1 strain (AID 157); details: S. cerevisiae mec2-1 strain, hits give high values
How it was run: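 Cells of the genetically defined mec2-1 yeast strain are incubated with test compound. Inhibition of growth is calculated against vehicle-treated controls.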

[2] = NCI Yeast Anticancer Drug Screen. Data for the rad14 strain (AID 159);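 note: 0% = growth of vehicle-treated control cultures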; details: S. cerevisiae rad14 strain growth inhibition, hits give high values
How it was run: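 Here, inhibition of yeast growth was measured after compound exposure, using a strain with a genetic defect in DNA damage repair and vehicle-treated cultures as the reference.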

[3] = NCI Yeast Anticancer Drug Screen. Data for the sgs1 mgt1 strain (AID 161);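 note: 0% = growth of cultures given vehicle only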; details: S. cerevisiae sgs1 mgt1 strain, hits give high values
How it was run: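 Genetically altered yeast, compound exposure, growth inhibition relative to vehicle.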

[4] = NCI Yeast Anticancer Drug Screen. Data for the CLN2oe strain (AID 163);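 note: 0% = growth of vehicle-only control cultures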; details: S. cerevisiae CLN2oe strain, hits give high values
How it was run: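 Strain altered in cell-cycle control, incubated with compound; growth compared to solvent-treated controls.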

[5] = NCI Yeast Anticancer Drug Screen. Data for the cln2 rad14 strain (AID 165);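 note: 0% = growth equal to vehicle treated cultures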; details: S. cerevisiae cln2 rad14 strain, hits give high values
How it was run: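 The screen exposed genetically defined yeast (cln2 rad14) to test compounds and scored growth inhibition relative to vehicle-treated controls.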

[6] = NCI Yeast Anticancer Drug Screen. Data for the bub3 strain (AID 167); details: S. cerevisiae bub3 mutant strain, hits give high values
How it was run: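 Whole-cell yeast assay. The mutant strain was incubated with compounds, and growth inhibition was determined by comparison with vehicle-treated cells.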

[7] = NCI Yeast Anticancer Drug Screen. Data for the wt2 strain (AID 169);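 note: 0% = growth of vehicle-treated yeast cultures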; details: S. cerevisiae wt2 strain growth inhibition, hits give high values
How it was run: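 Steps: yeast strain treated with compound; growth recorded; inhibition calculated relative to cultures given vehicle alone.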

[8] = NCI Yeast Anticancer Drug Screen. Data for the mlh1 strain (AID 171);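 note: 0% = growth of vehicle-treated control cultures of the same strain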; details: S. cerevisiae mlh1 strain growth inhibition, hits give high values
How it was run: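 Yeast screen: mutant strain plus compound, growth scored against vehicle control wells.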

[9] = NCI Yeast Anticancer Drug Screen. Data for the sgs1 strain (AID 173);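 note: 0% = growth of vehicle-only control cultures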; details: S. cerevisiae sgs1 mutant, hits give high values
How it was run: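 Inhibition of yeast growth served as the measure. The mutant strain was treated with each compound, and growth was normalised to cultures receiving vehicle alone.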

[10] = NCI Yeast Anticancer Drug Screen. Data for the rad18 strain (AID 177); details: S. cerevisiae rad18 mutant growth inhibition, hits give high values
How it was run: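 Inhibition values reflect reduced yeast growth compared with vehicle-treated controls, using a strain engineered with a DNA damage repair defect.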

[11] = NCI Yeast Anticancer Drug Screen. Data for the rad52 strain (AID 147);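 note: 0% = growth of vehicle-treated control cultures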; details: S. cerevisiae rad52 mutant growth inhibition, hits give high values
How it was run: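 Genetically altered yeast (DNA damage repair defect) treated with compound; inhibition calculated relative to vehicle.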

[12] = NCI Yeast Anticancer Drug Screen. Data for the wt1 strain (AID 149);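 note: 0% = growth of vehicle-treated wt1 cultures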; details: S. cerevisiae wt1 strain (SPY 50644) growth inhibition, hits give high values
How it was run: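 Measured: growth of wt1 yeast under compound versus vehicle treatment, reported as inhibition.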

[13] = NCI Yeast Anticancer Drug Screen. Data for the rad50EPP+ strain (AID 151);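 note: 0% = growth of vehicle-treated control cultures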; details: S. cerevisiae rad50 mutant strain, hits give high values
How it was run: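 Strain rad50EPP+; compound exposure; % growth inhibition vs vehicle.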

[14] = NCI Yeast Anticancer Drug Screen. Data for the mgt1 strain (AID 153); details: S. cerevisiae mgt1 mutant growth inhibition, hits give high values
How it was run: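 Read-out: yeast growth inhibition vs vehicle control. Strain mgt1, drawn from a panel altered in DNA damage repair or cell cycle control.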

[15] = NCI Yeast Anticancer Drug Screen. Data for the rad50 strain (AID 155);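 note: 0% = growth of vehicle-only cultures of the same strain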; details: S. cerevisiae rad50 strain growth inhibition, hits give high values
How it was run: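 Growth of the mutant yeast was measured after compound exposure and referenced to vehicle-treated cultures.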

[16] = NCI Yeast Anticancer Drug Screen. Data for the mlh1 rad18 strain (AID 175); details: S. cerevisiae mlh1 rad18 strain growth inhibition, hits give high values
How it was run: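 Compound-treated yeast growth, normalised to vehicle controls. Strain bears defined DNA repair mutations.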

[17] = at 5.0 µM (retest, dose inferred, filed as 0.5)
[18] = at 50.0 µM (retest, dose inferred, filed as 5.0)

Measured: growth inhibition

CCCCCCCCNCCCCCCCC
active: [1]; at 11.0 µM 77% | [1]; at 33.0 µM 98% | [1]; [18] 100% | [1]; at 50.0 µM 99.7% | [1]; at 100.0 µM 98% | [2]; at 3.7 µM 82% | [2]; at 11.0 µM 97% | [2]; at 33.0 µM 98% | [2]; at 100.0 µM 98% | [3]; [17] 82% | [3]; [18] 100% | [3]; at 50.0 µM 99.5% | [4]; at 33.0 µM 97% | [4]; at 100.0 µM 97% | [5]; [18] 100% | [5]; at 50.0 µM 99.1% | [6]; [17] 74% | [6]; at 11.0 µM 95% | [6]; at 33.0 µM 98% | [6]; [18] 99% | [6]; at 50.0 µM 99.5% | [6]; at 100.0 µM 99% | [7]; at 11.0 µM 76% | [7]; at 33.0 µM 99% | [7]; at 100.0 µM 99% | [8]; at 11.0 µM 96% | [8]; at 33.0 µM 99% | [8]; at 100.0 µM 100% | [9]; at 11.0 µM 94% | [9]; at 33.0 µM 97% | [9]; at 100.0 µM 97% | [10]; at 11.0 µM 91% | [10]; at 33.0 µM 99% | [10]; at 100.0 µM 95%
inactive: [1]; [17] 9% | [2]; at 1.2 µM 50% | [4]; at 1.2 µM 13% | [4]; at 3.7 µM 21% | [4]; at 11.0 µM 60% | [5]; [17] 65% | [6]; at 1.2 µM 33% | [6]; at 3.7 µM 49% | [7]; at 1.2 µM 0% | [7]; at 3.7 µM 17% | [8]; at 1.2 µM 6% | [8]; at 3.7 µM 20% | [9]; at 1.2 µM 11% | [9]; at 3.7 µM 30% | [10]; at 1.2 µM 14% | [10]; at 3.7 µM 38%

O=C(c1cc(=O)c2ccc(O)cc2o1)c1ccc(Cl)cc1Cl
active: [11]; at 33.0 µM 90% | [11]; at 100.0 µM 92% | [12]; at 33.0 µM 75% | [12]; at 100.0 µM 92% | [13]; at 33.0 µM 94% | [13]; at 100.0 µM 96% | [14]; at 33.0 µM 89% | [14]; at 100.0 µM 90% | [15]; at 33.0 µM 94% | [15]; [18] 95% | [15]; at 50.0 µM 86.5% | [15]; at 100.0 µM 93% | [1]; at 33.0 µM 80% | [1]; [18] 95% | [1]; at 50.0 µM 85.2% | [1]; at 100.0 µM 93% | [2]; at 33.0 µM 76% | [2]; at 100.0 µM 91% | [3]; [18] 92% | [3]; at 50.0 µM 88% | [4]; at 33.0 µM 94% | [4]; at 100.0 µM 92% | [5]; [18] 93% | [5]; at 50.0 µM 78.2% | [6]; at 33.0 µM 95% | [6]; [18] 97% | [6]; at 50.0 µM 88.5% | [6]; at 100.0 µM 94% | [7]; at 100.0 µM 88% | [8]; at 33.0 µM 91% | [8]; at 100.0 µM 92% | [16]; [18] 96% | [16]; at 50.0 µM 85.5% | [10]; at 33.0 µM 94% | [10]; at 100.0 µM 94%
inactive: [11]; at 1.2 µM -31% | [11]; at 3.7 µM -32% | [11]; at 11.0 µM 8% | [12]; at 1.2 µM -6% | [12]; at 3.7 µM 1% | [12]; at 11.0 µM -2% | [13]; at 1.2 µM -23% | [13]; at 3.7 µM -7% | [13]; at 11.0 µM 52% | [14]; at 1.2 µM -9% | [14]; at 3.7 µM -18% | [14]; at 11.0 µM 21% | [15]; at 1.2 µM -11% | [15]; at 3.7 µM -16% | [15]; [17] 23% | [15]; at 11.0 µM 12% | [1]; at 1.2 µM -27% | [1]; at 3.7 µM -13% | [1]; [17] -30% | [1]; at 11.0 µM 5% | [2]; at 1.2 µM 2% | [2]; at 3.7 µM 4% | [2]; at 11.0 µM 19% | [3]; [17] 3% | [4]; at 1.2 µM -23% | [4]; at 3.7 µM -8% | [4]; at 11.0 µM 23% | [5]; [17] 13% | [6]; at 1.2 µM -16% | [6]; at 3.7 µM -11% | [6]; [17] 23% | [6]; at 11.0 µM 46% | [7]; at 1.2 µM -4% | [7]; at 3.7 µM -4% | [7]; at 11.0 µM 0% | [7]; at 33.0 µM 68% | [8]; at 1.2 µM -19% | [8]; at 3.7 µM -7% | [8]; at 11.0 µM 33% | [16]; [17] 37% | [10]; at 1.2 µM -6% | [10]; at 3.7 µM -19% | [10]; at 11.0 µM 19%

— PubChem BioAssay (NCI)
